Reference: publication PMC7862700, “An all-to-all approach to the identification of sequence-specific readers for epigenetic DNA modifications on cytosine”

Tests used:
Assay in all cases: DAPPL (digital affinity profiling via proximity ligation, sequencing); 10 mM Tris-HCl pH 7.5, 50 mM NaCl, 1 mM DTT, 4% glycerol, room temperature, 30 min; GST-TFs on glutathione beads, 16-mer random dsDNA library, 0.1% formaldehyde crosslink after washing; high values mean tight binding
FEV = target: T1, FEV (Homo sapiens, UniProt Q99581 1-238); details: protein: recombinant; tags: N-terminal GST; dsDNA, one strand shown
T1 sequence: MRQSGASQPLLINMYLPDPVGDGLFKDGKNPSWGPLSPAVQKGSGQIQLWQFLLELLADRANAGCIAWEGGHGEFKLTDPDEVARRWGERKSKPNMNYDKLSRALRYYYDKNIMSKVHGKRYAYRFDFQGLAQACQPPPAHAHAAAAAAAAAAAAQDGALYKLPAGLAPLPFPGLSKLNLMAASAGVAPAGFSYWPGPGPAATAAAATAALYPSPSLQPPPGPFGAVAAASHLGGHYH
Summary of the method: (§1)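 Each value of binding signal is a hexamer's read frequency for a factor divided by the same hexamer's frequency in the tag-only sample. Barcoded, bead-captured GST fusions of human transcription factors made in yeast were pooled with that sample and incubated with 200 nmole of a random double-stranded 16-mer DNA library in Tris/NaCl/DTT/glycerol buffer at room temperature for 30 min. Washing, 0.1% formaldehyde crosslinking, proximity ligation, PCR and Illumina NextSeq500 sequencing followed.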

ETV5 = ETV5 (Homo sapiens, UniProt P41161 1-510); details: protein: recombinant; tags: N-terminal GST; dsDNA, one strand shown
Summary of the method: as §1

HSF1 = HSF1 (Homo sapiens, UniProt Q00613 1-529); details: protein: recombinant; tags: N-terminal GST; chain copies: 3; dsDNA, one strand shown
Summary of the method: as §1

SPIC = target: T2, SPIC (Homo sapiens, UniProt Q8N5J4 1-248); details: protein: recombinant; tags: N-terminal GST; dsDNA, one strand shown
T2 sequence: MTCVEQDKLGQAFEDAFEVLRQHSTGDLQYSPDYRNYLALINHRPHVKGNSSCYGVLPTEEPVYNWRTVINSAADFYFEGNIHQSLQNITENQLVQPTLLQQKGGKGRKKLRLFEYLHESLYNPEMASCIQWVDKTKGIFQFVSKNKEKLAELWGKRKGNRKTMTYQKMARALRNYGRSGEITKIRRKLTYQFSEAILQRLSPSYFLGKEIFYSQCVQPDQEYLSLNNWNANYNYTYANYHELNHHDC
Summary of the method: as §1

ELF4 = ELF4 (Homo sapiens, UniProt Q99607 1-663); details: protein: recombinant; tags: N-terminal GST; dsDNA, one strand shown
Summary of the method: as §1

ELK4 = target: T3, ELK4 (Homo sapiens, UniProt P28324-2 1-405); details: protein: recombinant; tags: N-terminal GST; dsDNA, one strand shown
T3 sequence: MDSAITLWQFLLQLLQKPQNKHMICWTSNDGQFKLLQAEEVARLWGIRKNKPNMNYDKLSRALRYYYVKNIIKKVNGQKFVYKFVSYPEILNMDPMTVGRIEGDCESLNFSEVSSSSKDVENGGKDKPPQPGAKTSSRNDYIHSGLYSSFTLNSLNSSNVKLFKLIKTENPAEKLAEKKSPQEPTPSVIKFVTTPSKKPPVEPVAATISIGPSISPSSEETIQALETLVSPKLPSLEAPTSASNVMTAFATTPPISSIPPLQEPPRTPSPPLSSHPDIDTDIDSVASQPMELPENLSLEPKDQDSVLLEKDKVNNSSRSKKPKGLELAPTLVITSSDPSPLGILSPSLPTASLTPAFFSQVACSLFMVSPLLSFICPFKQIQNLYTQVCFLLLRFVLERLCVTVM
Summary of the method: as §1

ETV2 = target: T4, ETV2 (Homo sapiens, UniProt O00321 1-342); details: protein: recombinant; tags: N-terminal GST; dsDNA, one strand shown
T4 sequence: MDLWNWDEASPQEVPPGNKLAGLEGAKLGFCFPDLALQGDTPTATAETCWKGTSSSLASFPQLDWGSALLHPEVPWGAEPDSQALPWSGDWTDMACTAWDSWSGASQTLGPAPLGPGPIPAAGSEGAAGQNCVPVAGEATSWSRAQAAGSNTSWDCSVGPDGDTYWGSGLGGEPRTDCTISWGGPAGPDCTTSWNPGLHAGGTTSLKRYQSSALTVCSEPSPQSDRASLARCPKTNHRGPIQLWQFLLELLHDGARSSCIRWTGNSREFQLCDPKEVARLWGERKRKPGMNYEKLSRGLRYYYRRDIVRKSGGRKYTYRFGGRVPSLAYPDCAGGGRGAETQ
Summary of the method: as §1

ELF3 = target: T5, ELF3 (Homo sapiens, UniProt P78545 1-371); details: protein: recombinant; tags: N-terminal GST; dsDNA, one strand shown
T5 sequence: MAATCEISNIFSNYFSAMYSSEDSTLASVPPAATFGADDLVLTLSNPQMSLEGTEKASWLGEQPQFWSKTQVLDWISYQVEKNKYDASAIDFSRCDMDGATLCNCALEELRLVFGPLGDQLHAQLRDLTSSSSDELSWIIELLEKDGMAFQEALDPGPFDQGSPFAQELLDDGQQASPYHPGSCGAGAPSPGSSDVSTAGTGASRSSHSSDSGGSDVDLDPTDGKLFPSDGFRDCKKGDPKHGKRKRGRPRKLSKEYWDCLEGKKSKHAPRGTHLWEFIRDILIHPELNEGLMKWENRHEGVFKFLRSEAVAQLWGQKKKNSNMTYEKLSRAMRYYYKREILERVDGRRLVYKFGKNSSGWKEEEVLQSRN
Summary of the method: as §1

CRX = CRX (Homo sapiens, UniProt O43186 1-299); details: protein: recombinant; tags: N-terminal GST; dsDNA, one strand shown
Summary of the method: as §1

ETV1 = ETV1 (Homo sapiens, UniProt P50549 1-477); details: protein: recombinant; tags: N-terminal GST; dsDNA, one strand shown
Summary of the method: as §1

ERF = target: T6, ERF (Homo sapiens, UniProt P50548 1-548); details: protein: recombinant; tags: N-terminal GST; dsDNA, one strand shown
T6 sequence: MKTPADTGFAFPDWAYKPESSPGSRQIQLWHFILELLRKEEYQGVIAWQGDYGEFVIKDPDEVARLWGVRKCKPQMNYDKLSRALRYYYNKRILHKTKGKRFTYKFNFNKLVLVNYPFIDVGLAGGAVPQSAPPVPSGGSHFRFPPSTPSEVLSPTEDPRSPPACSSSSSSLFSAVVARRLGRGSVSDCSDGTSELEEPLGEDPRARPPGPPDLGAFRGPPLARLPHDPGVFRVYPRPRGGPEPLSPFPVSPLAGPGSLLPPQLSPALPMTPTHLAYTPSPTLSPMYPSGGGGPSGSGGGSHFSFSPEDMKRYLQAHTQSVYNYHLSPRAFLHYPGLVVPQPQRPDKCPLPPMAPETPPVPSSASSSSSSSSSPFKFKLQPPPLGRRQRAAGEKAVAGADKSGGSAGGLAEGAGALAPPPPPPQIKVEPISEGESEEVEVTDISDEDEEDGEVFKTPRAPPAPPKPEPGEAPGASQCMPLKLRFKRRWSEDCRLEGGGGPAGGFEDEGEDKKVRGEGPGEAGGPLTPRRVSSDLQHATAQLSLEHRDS
Summary of the method: as §1

ETV3L = target: T7, ETV3L (Homo sapiens, UniProt Q6ZN32 1-361); details: protein: recombinant; tags: N-terminal GST; dsDNA, one strand shown
T7 sequence: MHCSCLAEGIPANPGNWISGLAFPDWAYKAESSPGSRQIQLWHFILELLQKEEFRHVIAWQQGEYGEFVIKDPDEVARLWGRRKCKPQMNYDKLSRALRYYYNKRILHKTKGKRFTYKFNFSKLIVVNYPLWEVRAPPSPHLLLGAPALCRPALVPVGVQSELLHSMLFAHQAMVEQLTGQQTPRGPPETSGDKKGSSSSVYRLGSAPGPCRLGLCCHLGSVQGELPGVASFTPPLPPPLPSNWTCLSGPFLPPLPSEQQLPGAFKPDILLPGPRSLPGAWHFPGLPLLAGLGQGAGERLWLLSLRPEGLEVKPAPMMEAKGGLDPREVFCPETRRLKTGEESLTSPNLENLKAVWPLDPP
Summary of the method: as §1

ETS2 = target: T8, ETS2 (Homo sapiens, UniProt P15036 1-469); details: protein: recombinant; tags: N-terminal GST; dsDNA, one strand shown
T8 sequence: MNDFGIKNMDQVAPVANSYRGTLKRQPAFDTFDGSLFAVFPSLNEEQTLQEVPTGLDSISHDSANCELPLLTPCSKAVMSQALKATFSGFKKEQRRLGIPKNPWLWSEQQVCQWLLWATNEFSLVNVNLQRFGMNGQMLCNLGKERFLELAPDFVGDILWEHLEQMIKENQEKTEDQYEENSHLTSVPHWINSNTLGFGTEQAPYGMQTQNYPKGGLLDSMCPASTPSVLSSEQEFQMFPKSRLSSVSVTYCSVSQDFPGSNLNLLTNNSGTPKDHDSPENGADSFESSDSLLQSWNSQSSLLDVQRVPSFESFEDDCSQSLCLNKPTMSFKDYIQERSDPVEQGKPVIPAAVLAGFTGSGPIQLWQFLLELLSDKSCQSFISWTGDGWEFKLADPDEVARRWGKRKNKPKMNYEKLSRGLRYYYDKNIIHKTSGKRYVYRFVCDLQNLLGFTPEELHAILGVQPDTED
Summary of the method: as §1

SPDEF = target: T9, SPDEF (Homo sapiens, UniProt O95238 1-335); details: protein: recombinant; tags: N-terminal GST; dsDNA, one strand shown
T9 sequence: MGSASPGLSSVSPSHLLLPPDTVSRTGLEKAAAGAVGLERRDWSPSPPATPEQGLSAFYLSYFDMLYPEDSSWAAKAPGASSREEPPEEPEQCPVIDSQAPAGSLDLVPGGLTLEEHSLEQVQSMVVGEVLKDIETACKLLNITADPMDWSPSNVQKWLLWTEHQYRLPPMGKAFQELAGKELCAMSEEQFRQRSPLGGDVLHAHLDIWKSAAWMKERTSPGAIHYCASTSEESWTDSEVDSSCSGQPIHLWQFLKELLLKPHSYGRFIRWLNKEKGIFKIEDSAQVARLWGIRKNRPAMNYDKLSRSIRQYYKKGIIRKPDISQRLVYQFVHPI
Summary of the method: as §1

ETV7 = target: T10, ETV7 (Homo sapiens, UniProt Q9Y603 1-341); details: protein: recombinant; tags: N-terminal GST; dsDNA, one strand shown
T10 sequence: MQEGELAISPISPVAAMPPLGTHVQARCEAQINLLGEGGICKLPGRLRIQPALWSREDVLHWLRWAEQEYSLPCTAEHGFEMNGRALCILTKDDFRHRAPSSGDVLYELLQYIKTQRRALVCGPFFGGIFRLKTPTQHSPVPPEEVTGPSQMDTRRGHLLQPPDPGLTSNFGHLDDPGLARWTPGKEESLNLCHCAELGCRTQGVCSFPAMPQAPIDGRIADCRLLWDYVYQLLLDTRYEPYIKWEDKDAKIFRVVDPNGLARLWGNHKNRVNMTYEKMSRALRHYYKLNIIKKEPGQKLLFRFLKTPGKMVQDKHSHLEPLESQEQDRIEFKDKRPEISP
Summary of the method: as §1

ELF5 = target: T11, ELF5 (Homo sapiens, UniProt Q9UKW6-2 1-255); details: protein: recombinant; tags: N-terminal GST; dsDNA, one strand shown
T11 sequence: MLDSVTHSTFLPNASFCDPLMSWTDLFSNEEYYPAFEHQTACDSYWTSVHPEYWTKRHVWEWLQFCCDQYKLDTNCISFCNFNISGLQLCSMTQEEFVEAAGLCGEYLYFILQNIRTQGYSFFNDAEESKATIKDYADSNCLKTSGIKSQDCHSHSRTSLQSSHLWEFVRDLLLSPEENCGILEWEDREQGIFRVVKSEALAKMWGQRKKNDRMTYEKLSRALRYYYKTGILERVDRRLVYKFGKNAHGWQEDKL
Summary of the method: as §1

ETV3 = target: T12, ETV3 (Homo sapiens, UniProt P41162-2 1-143); details: protein: recombinant; tags: N-terminal GST; dsDNA, one strand shown
T12 sequence: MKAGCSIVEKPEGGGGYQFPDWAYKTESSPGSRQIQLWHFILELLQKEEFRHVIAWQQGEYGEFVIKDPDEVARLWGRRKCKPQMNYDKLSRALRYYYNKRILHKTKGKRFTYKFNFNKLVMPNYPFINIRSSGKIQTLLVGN
Summary of the method: as §1

ETV6 = ETV6 (Homo sapiens, UniProt P41212 1-452); details: protein: recombinant; tags: N-terminal GST; dsDNA, one strand shown
Summary of the method: as §1

Chain of ETV5 (P41161 whole entry): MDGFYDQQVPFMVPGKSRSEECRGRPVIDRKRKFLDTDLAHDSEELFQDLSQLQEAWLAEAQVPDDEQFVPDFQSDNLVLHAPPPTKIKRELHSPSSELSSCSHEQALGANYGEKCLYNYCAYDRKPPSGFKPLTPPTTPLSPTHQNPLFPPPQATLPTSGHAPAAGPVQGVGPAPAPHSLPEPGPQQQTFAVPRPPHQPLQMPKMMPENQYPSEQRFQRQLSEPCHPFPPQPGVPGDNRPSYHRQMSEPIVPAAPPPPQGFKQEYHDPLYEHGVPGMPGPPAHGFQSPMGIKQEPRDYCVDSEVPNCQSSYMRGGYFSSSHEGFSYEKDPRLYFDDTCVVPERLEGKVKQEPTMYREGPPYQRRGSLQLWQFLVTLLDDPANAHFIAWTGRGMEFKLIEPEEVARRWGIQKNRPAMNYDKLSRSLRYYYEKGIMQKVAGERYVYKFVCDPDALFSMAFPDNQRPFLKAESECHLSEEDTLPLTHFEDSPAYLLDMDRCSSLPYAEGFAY
Chain of HSF1 (Q00613 whole entry): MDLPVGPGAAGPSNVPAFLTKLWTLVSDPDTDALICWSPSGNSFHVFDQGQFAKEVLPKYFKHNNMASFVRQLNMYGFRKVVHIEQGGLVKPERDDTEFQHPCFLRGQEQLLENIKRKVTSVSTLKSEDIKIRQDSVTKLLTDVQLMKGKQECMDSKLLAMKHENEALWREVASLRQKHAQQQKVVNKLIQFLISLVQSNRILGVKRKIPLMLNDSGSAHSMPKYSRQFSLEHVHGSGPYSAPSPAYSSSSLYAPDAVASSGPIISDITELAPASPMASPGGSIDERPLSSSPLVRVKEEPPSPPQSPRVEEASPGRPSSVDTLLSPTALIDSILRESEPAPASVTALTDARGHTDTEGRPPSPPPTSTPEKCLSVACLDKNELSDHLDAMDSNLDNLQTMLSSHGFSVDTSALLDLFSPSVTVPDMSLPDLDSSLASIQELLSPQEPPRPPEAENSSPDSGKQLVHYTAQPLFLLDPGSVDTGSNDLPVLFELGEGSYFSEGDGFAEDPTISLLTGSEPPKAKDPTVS
Chain of ETV1 (P50549 whole entry): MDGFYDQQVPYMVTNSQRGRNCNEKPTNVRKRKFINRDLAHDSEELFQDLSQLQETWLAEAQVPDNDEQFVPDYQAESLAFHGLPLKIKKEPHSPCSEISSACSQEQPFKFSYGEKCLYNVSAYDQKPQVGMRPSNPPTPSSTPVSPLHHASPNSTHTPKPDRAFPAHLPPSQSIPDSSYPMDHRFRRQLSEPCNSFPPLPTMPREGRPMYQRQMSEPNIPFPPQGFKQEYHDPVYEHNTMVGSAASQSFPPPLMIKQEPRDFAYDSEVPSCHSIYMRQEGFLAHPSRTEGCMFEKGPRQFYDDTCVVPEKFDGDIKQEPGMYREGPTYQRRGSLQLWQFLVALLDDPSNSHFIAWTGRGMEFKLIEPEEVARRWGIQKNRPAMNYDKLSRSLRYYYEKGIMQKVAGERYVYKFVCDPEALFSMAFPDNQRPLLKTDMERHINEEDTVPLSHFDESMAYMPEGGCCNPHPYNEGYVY
Chain of ELF4 (Q99607 whole entry): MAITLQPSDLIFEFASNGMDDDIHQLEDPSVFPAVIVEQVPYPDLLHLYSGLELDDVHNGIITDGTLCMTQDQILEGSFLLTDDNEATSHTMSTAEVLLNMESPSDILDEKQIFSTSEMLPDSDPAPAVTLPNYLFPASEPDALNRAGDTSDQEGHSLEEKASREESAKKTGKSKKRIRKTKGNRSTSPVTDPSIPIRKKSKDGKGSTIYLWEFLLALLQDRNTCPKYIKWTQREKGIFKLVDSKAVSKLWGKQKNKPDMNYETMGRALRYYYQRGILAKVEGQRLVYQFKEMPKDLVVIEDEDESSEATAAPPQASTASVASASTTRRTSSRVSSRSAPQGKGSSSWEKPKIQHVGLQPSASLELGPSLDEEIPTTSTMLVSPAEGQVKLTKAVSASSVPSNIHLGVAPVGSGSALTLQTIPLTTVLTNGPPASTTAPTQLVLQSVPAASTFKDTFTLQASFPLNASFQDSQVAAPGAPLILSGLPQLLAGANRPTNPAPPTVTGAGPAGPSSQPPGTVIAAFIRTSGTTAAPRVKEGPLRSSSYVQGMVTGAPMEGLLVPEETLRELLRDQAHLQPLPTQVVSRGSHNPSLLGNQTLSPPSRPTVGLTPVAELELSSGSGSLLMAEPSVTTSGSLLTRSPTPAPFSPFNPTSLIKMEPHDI
Chain of ETV6 (P41212 whole entry): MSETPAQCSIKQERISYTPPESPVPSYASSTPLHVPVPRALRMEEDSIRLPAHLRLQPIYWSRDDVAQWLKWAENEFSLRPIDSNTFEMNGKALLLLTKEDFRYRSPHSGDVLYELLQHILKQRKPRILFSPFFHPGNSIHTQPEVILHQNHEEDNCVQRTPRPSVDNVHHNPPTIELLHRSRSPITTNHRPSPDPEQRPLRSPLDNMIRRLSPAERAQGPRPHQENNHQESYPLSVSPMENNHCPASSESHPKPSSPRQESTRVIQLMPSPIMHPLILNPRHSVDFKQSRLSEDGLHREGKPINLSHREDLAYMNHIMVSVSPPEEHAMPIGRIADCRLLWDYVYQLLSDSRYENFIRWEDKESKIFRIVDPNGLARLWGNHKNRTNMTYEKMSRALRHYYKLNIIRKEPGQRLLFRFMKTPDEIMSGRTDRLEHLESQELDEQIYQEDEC
Chain of CRX (O43186 whole entry): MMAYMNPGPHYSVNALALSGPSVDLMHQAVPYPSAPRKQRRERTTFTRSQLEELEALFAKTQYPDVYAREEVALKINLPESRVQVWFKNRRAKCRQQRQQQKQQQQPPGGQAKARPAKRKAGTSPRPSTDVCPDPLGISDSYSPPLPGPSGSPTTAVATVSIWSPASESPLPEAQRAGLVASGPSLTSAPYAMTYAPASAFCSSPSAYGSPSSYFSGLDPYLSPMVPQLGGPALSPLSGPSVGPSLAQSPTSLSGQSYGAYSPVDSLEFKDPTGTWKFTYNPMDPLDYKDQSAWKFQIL

TATGAT
binding signal (FEV): 1.16 fold enrichment (6-mer frequency, TF over GST control)
binding signal (ETV5): 1.24 fold enrichment (6-mer frequency, TF over GST control)
binding signal (HSF1): 1.31 fold enrichment (6-mer frequency, TF over GST control)
binding signal (SPIC): 1.29 fold enrichment (6-mer frequency, TF over GST control)
binding signal (ELF4): 1.12 fold enrichment (6-mer frequency, TF over GST control)
binding signal (ELK4): 1.25 fold enrichment (6-mer frequency, TF over GST control)
binding signal (ETV2): 1.27 fold enrichment (6-mer frequency, TF over GST control)
binding signal (ELF3): 1.09 fold enrichment (6-mer frequency, TF over GST control)
binding signal (CRX): 1.5 fold enrichment (6-mer frequency, TF over GST control)
binding signal (ETV1): 1.17 fold enrichment (6-mer frequency, TF over GST control)
binding signal (ERF): 1.22 fold enrichment (6-mer frequency, TF over GST control)
binding signal (ETV3L): 1.18 fold enrichment (6-mer frequency, TF over GST control)
binding signal (ETS2): 1.17 fold enrichment (6-mer frequency, TF over GST control)
binding signal (SPDEF): 1.23 fold enrichment (6-mer frequency, TF over GST control)
binding signal (ETV7): 1.25 fold enrichment (6-mer frequency, TF over GST control)
binding signal (ELF5): 1.26 fold enrichment (6-mer frequency, TF over GST control)
binding signal (ETV3): 1.26 fold enrichment (6-mer frequency, TF over GST control)
binding signal (ETV6): 1.17 fold enrichment (6-mer frequency, TF over GST control)
